Source: PubChem BioAssay (NCATS)
Records with an inconclusive call do not appear. Active and inactive are the calls of the source. The call rests on the fitted dose curve; in most records, active means well fitted curve in the direction sought with a large enough effect; inconclusive means small, poorly fitted or top-dose-only effect, or another doubt; inactive means no such curve, though single readings can be large; an effect the other way counts as inactive or inconclusive.

Columns and labels:
[1] = Panc-1005 Cancer Cell Toxicity qHTS against the NCATS CANVASS Library (AID 1347349); further: nearly all actives have a fitted effect of over 60% in size; further: potency means the concentration at half of the fitted maximal effect
Procedure, shortened: (§1)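 1000 cells/well seeded and rested 4 h at 37 °C before pin transfer of compounds in an 11-pnt series. Exposure 72 h at 37 °C/5% CO2; viability by CellTiter-Glo luminescence after 15 min at room temperature.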

[2] = SW1088 Cancer Cell Toxicity qHTS against the NCATS CANVASS Library (AID 1347350); further: nearly all actives have a fitted effect of over 75% in size
Procedure, shortened: as §1

[3] = COV-362 Cancer Cell Toxicity qHTS against the NCATS CANVASS Library (AID 1347352); further: potency means the concentration at half of the fitted maximal effect
Procedure, shortened: (§2)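 Cells at 1000/well were given compound 4 h after plating in an 11-point series. Viability was read by CellTiter-Glo luminescence after 72 h at 37 degrees C.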

[4] = A2780 Cisplatin Sensitive Ovarian Cancer Cell Toxicity qHTS against the NCATS CANVASS Library (AID 1347353); further: nearly all actives have a fitted effect of over 60% in size; further: potency means the concentration at half of the fitted maximal effect
Procedure, shortened: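 A2780 cells, 750/well, settled 4 h at 37 °C, then treated with an 11-point compound series for 72 h. Viability was read as ATPLite luminescence after 10 min at room temperature, with bortezomib as control.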

[5] = UWB1.289-WTBRCA1 Cancer Cell Toxicity qHTS against the NCATS CANVASS Library (AID 1347354)
Procedure, shortened: as §2

[6] = HEK-293 Cancer Cell Toxicity qHTS against the NCATS CANVASS Library (AID 1347355); further: nearly all actives have a fitted effect of over 65% in size; further: potency means the concentration at half of the fitted maximal effect; on outcome: series mostly up to about 46 µM
Procedure, shortened: as §2

[7] = test system: NAD(P)H diaphorase (Clostridium kluyveri); experiment: Diaphorse counterscreen qHTS: Assay Interference Panel against the NCATS CANVASS Library (AID 1347362)
Procedure, shortened: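 Clostridium kluyveri diaphorase in PBS + 0.01% Tween-20 preincubated 15 min with compounds. Resazurin and NADH then added for 5 min at room temperature in the dark; resorufin fluorescence read (ex 525, em 598).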

[8] = KB-8-5-11 Cancer Cell Toxicity qHTS against the NCATS CANVASS Library (AID 1347364); further: nearly all actives have a fitted effect of over 75% in size
Procedure, shortened: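 KB-8-5-11 cells, 500/well in DMEM + 10% FBS, given compounds in an 11-point series. Incubated 72 h at 37 °C. Viability by CellTiter-Glo luminescence. Confirmation also run with 1 uM tariquidar.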

[9] = SDT Cancer Cell Toxicity qHTS against the NCATS CANVASS Library (AID 1347365); further: nearly all actives have a fitted effect of over 60% in size; further: potency means the concentration at half of the fitted maximal effect
Procedure, shortened: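 SDT dog glioma cells (500/well) exposed to an 11-point compound series for 72 hr at 37C, 5% CO2. Cytotoxicity read as ATP content by CellTiterGlo luminescence; bortezomib titration as control.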

[10] = G06 Cancer Cell Toxicity qHTS against the NCATS CANVASS Library (AID 1347368); further: nearly all actives have a fitted effect of over 60% in size; further: potency means the concentration at half of the fitted maximal effect
Procedure, shortened: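 G06 dog glioma cells, 500 per well, exposed 72 hr at 37C, 5% CO2 to compounds in an 11-point series. Cytotoxicity read as ATP content by CellTiterGlo luminescence.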

[11] = qHTS for ATAD5 Antagonist screened against the NCATS CANVASS Library (AID 1347370); further: nearly all actives have a fitted effect of over 65% in size; further: potency means the concentration at half of the fitted maximal effect
Procedure, shortened: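 HEK293T cells with stably integrated ATAD5-luciferase reporter, 2000/well, 5 h attachment; compounds plus 10 µM 5-fluorouridine, 16 h at 37 °C. Luciferase luminescence read, with CellTiter-Fluor viability read first.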

[12] = qHTS for Hypoxia signaling pathway (HIF-1) antagonists against the NCATS CANVASS Library (AID 1347374); further: nearly all actives have a fitted effect of over 60% in size; further: potency means the concentration at half of the fitted maximal effect
Procedure, shortened: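 HRE-bla ME-180 cells in medium with 0.5% dialyzed FBS received compounds (11-point series) plus CoCl2 (60 uM addition stock) for 17 hrs at 37C. Beta-lactamase activity read with CCF4 (405 nm ex, 460/530 nm em); CellTiter-Glo viability measured in same wells.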

[13] = DH5-alpha competent E. coli microbial cell viability qHTS against the NCATS CANVASS Library (AID 1347377); conditions: outcome: dose series up to 46.1 µM unless noted
Procedure, shortened: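 DH5-alpha E. coli suspension was exposed to an 11-point compound series overnight at 37 °C. Viable cells quantified by ATP luminescence (BacTiter-Glo) after 20 min at room temperature.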

[14] = qHTS for Inflammasome Signaling Inhibitors: IL-1-beta AlphaLISA screen against the NCATS CANVASS Library (AID 1347379);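 further: human THP-1 cells primed with LPS then triggered with ATP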
Procedure, shortened: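 THP-1 cells pretreated 1 hr with compound (up to 57.5 uM final), then stimulated with LPS (250 ng/mL final) and ATP (1.25 mM final). Secreted IL-1B measured by AlphaLISA after 16 hr; glyburide as positive control.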

[15] = qHTS for Activators of p53 Stress Response Pathway screened against the NCATS CANVASS Library (AID 1347388); further: potency means the concentration at half of the fitted maximal effect
Procedure, shortened: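 p53RE-bla HCT-116 cells (4000/well) were pre-incubated for 5 h, then treated with compound (11 points) for 16 h at 37C. After 2 h with CCF4, the 460/530 nm ratio gave reporter activation; CellTiter-Glo measured viability.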

[16] = qHTS assay for small molecule disruptors of mitochondrial membrane potential screened against the NCATS CANVASS Library (AID 1347389); further: nearly all actives have a fitted effect of over 60% in size; further: potency means the concentration at half of the fitted maximal effect
Procedure, shortened: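 HepG2 cells (2,000/well) plated overnight, then exposed to compounds in 11-point qHTS series for 1 h at 37C before 30 min Mito-MPS dye; depolarization read as fall in red aggregate (590 nm) to green monomer (535 nm) fluorescence.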

[17] = Secretion counterscreen for inhibitors of the SERCaMP assay screened against the NCATS CANVASS Library (AID 1347390);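 further: light from luciferase secreted into medium read as a measure of general secretion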; further: potency means the concentration at half of the fitted maximal effect
Procedure, shortened: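 Counterscreen identifying compounds that disrupt secretion, using SH-SY5Y cells with a constitutively secreted Gaussia luciferase reporter. A 20 h compound exposure (top 77 uM) precedes luminescent detection with coelenterazine.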

[18] = qHTS for activators of Nrf2/ARE signaling pathway screened against the NCATS CANVASS Library (AID 1347391); further: nearly all actives have a fitted effect of over 60% in size
Procedure, shortened: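 ARE-bla HepG2 beta-lactamase reporter cells exposed to compounds for 16 h at 37C; CCF4 substrate 2 h, fluorescence at ex 405 nm, em 460/530 nm. Viability by CellTiter-Glo luminescence.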

[19] = qHTS for inhibitors of ER calcium dysfunction: SERCaMP assay screened against the NCATS CANVASS Library (AID 1347393); further: nearly all actives have a fitted effect of over 40% in size; further: potency means the concentration at half of the fitted maximal effect
Procedure, shortened: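 SH-SY5Y GLuc-SERCaMP, 1000 cells/well, 4 h attach; cpd 16 h, 37C/5% CO2; thapsigargin (added as 6x 600 nM) 4 h; coelenterazine; luminescence. Reduced reporter release = ER Ca stabilization.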

[20] = Vero-766 cells viability qHTS against the NCATS CANVASS Library: Counterscreen for Zika virus inhibition assay (AID 1347394)
Procedure, shortened: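 This cytotoxicity counterscreen uses African green monkey Vero 766 cells in the absence of Zika virus. Compounds are incubated with cells for 72 h, and ATP-based luminescence reports viability.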

Measured: Potency

CC1C(=O)C23CCC1C[C@@]21O[C@H]2C(C)(C)C=CC(=O)[C@@]23COC1=O (stereo not given in full)
inactive: all assays above

C/C(=C\[C@H](C)C(=O)CCCC1CC(=O)NC(=O)C1)[C@@H]1OC(=O)/C=C/CC/C=C/C[C@@H](O)[C@@H]1C
active: [1] 1.88 µM | [4] 0.833 µM | [6] 1.87 µM | [9] 0.935 µM | [10] 1.05 µM | [11] 2.34 µM | [12] 1.06 µM | [14] 9.68 µM | [17] 3.84 µM
inactive: [7] | [13] | [15] | [16] | [18] | [19] | [20]

C[C@@H]1C(=O)[C@]23CC[C@H]1C[C@]21O[C@H]2C(C)(C)C=CC(=O)[C@@]23COC1=O
active: [12] 23.6 µM
not listed: [18] | [19]
inactive: all other assays above

CNc1ccc(Cl)cc1C(=O)OC[C@]1(C)[C@H]2CC[C@]3(C)[C@@H](C[C@@H](OC)[C@H](C)[C@H]3C3=C(O)C(=O)OC3O)[C@]2(C)CC[C@H]1O (stereo not given in full)
active: [15] 20.9 µM
not listed: [2] | [9] | [10]
inactive: all other assays above

CCC1=C2CCCN3C(=O)O[C@H]([C@H]1OC(C)=O)[C@H]23
inactive: all assays above

CC(C)(Br)[C@@H](Cl)C[C@H](Br)[C@](C)(Cl)/C=C/Br
inactive: [5] | [7] | [11] | [13] | [15] | [17] | [20]
active: [4] 2.35 µM | [9] 18.7 µM | [10] 13.2 µM | [16] 16.6 µM | [19] 21.6 µM

COC1C(O)C(OC(N)=O)C(Oc2ccc3c(O)c(NC(=O)c4ccc(O)c(CC=C(C)C)c4)c(=O)oc3c2C)OC1(C)C (stereo not given)
active: [17] 24.3 µM | [19] 27.2 µM
not listed: [16]
inactive: all other assays above

CCCCCC[C@H](CCCCC[C@@H](O)C(N)=O)OC(=O)[C@@H]1CC=CN1C(=O)c1ccccc1O
not listed: [2] | [4] | [5] | [7] | [9] | [10] | [13]
inactive: all other assays above

Oc1ccc(C2c3c(O)cc(O)cc3[C@@H]3C(c4ccc(O)cc4)c4c(O)cc(O)cc4[C@H]23)cc1 (stereo not given in full)
not listed: [1] | [4] | [15] | [16]
inactive: all other assays above

CN1C(=O)C2C(N=CN2C)N(C)C1=O (stereo not given)
inactive: all assays above

C=C1C(=O)O[C@H]2[C@H]1CC/C(CO)=C\CC[C@@]1(C)O[C@@H]21
inactive: [7] | [13] | [18] | [20]
active: [1] 10.6 µM | [3] 13.3 µM | [4] 2.96 µM | [6] 5.9 µM | [9] 13.2 µM | [10] 11.8 µM | [11] 20.9 µM | [12] 4.72 µM | [14] 6.11 µM | [17] 34.3 µM | [19] 4.31 µM

CC(=O)O[C@H]1CC[C@@]2(C)C(CC[C@]3(C)C2CC=C2C4CC(C)(C)CC[C@]4(C)CC[C@]23C)C1(C)C (stereo not given in full)
not listed: [16]
inactive: all other assays above
